This is a sample that favours compounds with a hit; in the whole collection about 27% have one here.
EphB4 ephrin blk – EphB4-ephrin-B2 interaction antagonism; inhibition, % at 7 µM; EphB4 LBD / TNYL-RAW-Alexa532 peptide, fluorescence polarization; actives 0.15% (n = 97,000);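 active means inhibition above the screen-wide mean inhibition plus 3 SD, cut at about 15% in these data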;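 further: 0% = DMSO wells and 100% = excess unlabeled TNYL-RAW peptide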
CYP2C19 act – cytochrome P450 2C19 (human) activation | recombinant CYP2C19, luciferin-H EGE luminescence; stronger effect = higher value; 0 = fully inhibited enzyme, 1 = untreated enzyme | P33261 | 96,000 tested, under 10 active | activation factor at 5 µM;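 active means activation factor of at least 2 at 5 µM in the primary screen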;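 further: 0 = wells with 2.5 mM tranylcypromine and 1 = vehicle-only wells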
Target sequence (P33261 whole entry, looked up): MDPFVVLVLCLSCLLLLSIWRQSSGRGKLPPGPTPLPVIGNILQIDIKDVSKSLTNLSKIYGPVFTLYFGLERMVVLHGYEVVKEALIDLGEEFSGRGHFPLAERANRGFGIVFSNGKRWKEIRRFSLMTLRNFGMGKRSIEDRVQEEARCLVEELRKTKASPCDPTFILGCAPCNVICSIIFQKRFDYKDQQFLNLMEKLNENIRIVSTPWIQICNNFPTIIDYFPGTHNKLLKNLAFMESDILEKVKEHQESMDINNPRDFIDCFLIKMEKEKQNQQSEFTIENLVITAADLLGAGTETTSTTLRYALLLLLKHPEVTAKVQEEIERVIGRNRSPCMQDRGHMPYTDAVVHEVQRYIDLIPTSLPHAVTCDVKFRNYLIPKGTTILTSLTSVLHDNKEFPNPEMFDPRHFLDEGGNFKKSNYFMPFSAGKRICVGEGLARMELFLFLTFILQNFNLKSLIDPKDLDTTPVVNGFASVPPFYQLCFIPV
CYP2C9 inh – human CYP2C9 inhibition. AID 777. P11712. inhibition, % at 5 µM. actives 20% (n = 96,000). CYP2C9 Supersomes, luciferin-H conversion, luminescence;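 active means blocking of liver enzyme CYP2C9 beyond about 50% at 5 µM, limit read from the data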
CYP2C9 activ – increases human cytochrome P450 2C9 activity; recombinant CYP2C9, luciferin-H conversion, luminescence; stronger effect = higher value; factor 1 = untreated enzyme, 0 = blocked; activation factor at 5 µM; actives 1.4% (n = 96,000); AID 1024;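 active means activation factor of 2 or more for CYP2C9 at a 5 µM dose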;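 further: 0 = sulfaphenazole-blocked wells and 1 = vehicle-only wells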
CYP2C19 inh – human CYP2C19 inhibition | actives 21% (n = 96,000) | inhibition, % at 5 µM | P33261 | CYP2C19 Supersomes, luciferin-H EGE luminescence, 30 min | AID 778;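 active means CYP2C19 inhibition above a set limit at 5 µM in the primary screen, cut at about 50% in these data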;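 further: plate controls were negative control wells for no effect and 2.5 mM tranylcypromine positive control for full effect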
* marks the source's active call; other numbers are inactive results; · = no result shown.

SMILES	EphB4 ephrin blk	CYP2C19 act	CYP2C9 inh	CYP2C9 activ	CYP2C19 inh
Clc1cccc(CN2CCCCC2c2cccnc2)c1 (configuration not stated)	-0.3	0.1	53.5*	0.5	94.7*
C[C@H]1CCC[C@H](O)CCCCCc2cc(O)cc(O)c2C(=O)O1	6.7	0.2	44.1	0.6	81.0*
NC1CCCCC1N=Cc1c(O)n(Cc2ccc(F)cc2)c(=O)[nH]c1=O (configuration not stated)	-4.3	0.9	76.1*	0.2	12.3
CCCCCCn1c(O)c(C=NC2CCCCC2N)c(=O)[nH]c1=O (configuration not stated)	-4.9	0.9	52.0*	0.5	6.7
COc1ccc(CCNCc2ccncc2)cc1	6.8	0.1	71.8*	0.3	90.3*
CCC(C)N1C(=O)NC(=O)C2(Cc3cc(C)ccc3N(C)C2)C1=O (configuration not stated)	·	0.1	69.7*	0.3	89.4*
Cc1ccc2nc3c(cc2c1)CC1(C(=O)N(C)C(=O)N(C)C1=O)C1CCCCN31 (configuration not stated)	13.5	0.4	50.5*	0.5	64.0*
COc1ccc(CCNCc2ccc(OC)c(OC)c2OC)cc1	-7.0	0.4	8.3	0.9	62.5*
OC1(c2ccc(F)cc2)CC2CCC(C1)N2Cc1nnnn1C1CCCC1 (configuration not stated)	-16.2	0.1	81.1*	0.2	87.7*
Nc1ccccc1C(=O)OC1CSC1	-6.3	1.2	-13.0	1.1	-16.0
COc1ccc(CCNC(C)CCc2ccc(OC)cc2)cc1 (configuration not stated)	-2.8	0.4	-1.6	1	55.1*
CCCCn1c(O)c(C=NC2CCCCC2N)c(=O)[nH]c1=O (configuration not stated)	-2.1	1.2	-25.4	1.3	-15.7
COc1ccc(N2C(=O)NC(=O)C(CCc3ccncc3)(CCc3ccncc3)C2=O)cc1	-2.3	·	·	·	·
Cc1cccc(C)c1NC1=NCCCCS1	-2.1	1	-23.8	1.2	-2.9
O=C(Cc1ccccc1)OCCN1CCCCC1	-5.7	0.9	1.6	1	14.2
COc1ccc(CC2C(=O)NC(=O)N(c3ccccc3)C2=O)c(OC)c1 (configuration not stated)	4.9	1	42.2	0.6	0.3
C[C@H]1CCC[C@@H](O)CCC/C=C/c2cc(O)cc(O)c2C(=O)O1	-2.1	0.1	77.6*	0.2	89.1*
Cc1ccc2c(c1)CC1(CN2C)C(=O)NC(=O)N(C(C)C)C1=O (configuration not stated)	3.7	0.2	29.8	0.7	81.8*
c1cncc(C2CCCCN2Cc2ccc3c(c2)OCO3)c1 (configuration not stated)	0.3	0	19.8	0.8	97.4*
Cc1nc2ccccc2c(=O)n1-c1ccccn1	-0.1	0.9	8.9	0.9	12.8
COc1ccc(N2CCN(CCCN)CC2)cc1	-3.5	·	·	·	·
O=C(C1CCCO1)N1CCC2(CC1)OCCO2 (configuration not stated)	-4.1	1	1.1	1	1.3
CC1CCC/C=C/C2CC(O)CC2C(O)/C=C/C(=O)O1 (configuration not stated)	-5.8	0.9	-11.4	1.1	11.1
CSc1ccc(CNC2CN3CCC2CC3)cc1 (configuration not stated)	1.2	1	-2.4	1	-0.1
COc1ccc(C(=O)CC2(CC(=O)c3ccc(OC)cc3)C(=O)N(C)C(=O)N(C)C2=O)cc1	-9.1	1.1	-7.7	1.1	-13.1
SMILES	EphB4 ephrin blk	CYP2C19 act	CYP2C9 inh	CYP2C9 activ	CYP2C19 inh
O=C1C2CCCN2C(c2cccnc2)N1c1cccc(Cl)c1 (configuration not stated)	-4.8	0.8	14.8	0.9	15.6
COc1ccc(OC)c(CC(=O)O)c1	0.4	1.1	-15.3	1.2	-13.0
CN1C(=O)N(C)C(=O)C2(Cc3c(ccc4ccccc34)N(C)C2)C1=O	3.3	0.3	33.9	0.7	65.7*
Cc1c(C(=O)N2CCC3(CC2)OCCO3)sc2ncnc(N3CCN(c4ccccn4)CC3)c12	·	0.4	87.0*	0.1	61.8*
O=P(Nc1ccccc1)(Nc1ccccc1)Oc1cccc(Cl)c1	-5.3	0.5	50.6*	0.5	46.6
COc1ccc(Nc2ncc(C(=O)N3CCC4(CC3)OCCO4)c3ccccc23)cc1	·	0.8	13.9	0.9	22.9
Cc1ccc(Cl)cc1N1CCN(CCN)CC1	2.7	0.4	34.7	0.7	58.9*
Clc1ccccc1Nc1ncnc(-n2cccc2)n1	0.4	0.7	14.5	0.9	31.2

Screening results deposited in PubChem BioAssay by several laboratories.
